Screening results as filed in PubChem BioAssay.
Shown are actives, neighbours in structure and some others; about 2.3% of the full set was active somewhere.
Rce1 inh: yeast Rce1p protease inhibitors, primary screen, biochemical, fluorescence, cell-free homogeneous; CAAX prenyl protease 2 (Saccharomyces cerevisiae (strain ATCC 204508 / S288c)), Q03530; yeast membranes, quenched prenylated peptide cleavage fluorescence; calls only; hit rate 0.27% among 290,000; AID 2563, 2010;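 active = fall in fluorescence gain of 50% or more versus controls, with final raw signal at or below 3038400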
PfM18AAP inh-1: PfM18AAP inhibitors, malaria aminopeptidase, primary screen, biochemical, QFRET, recombinant enzyme | M18 aspartyl aminopeptidase (Plasmodium falciparum 3D7) | H-Glu-NHMec fluorogenic cleavage | inhibition, % at 7.35 µM | hit rate 1.2% among 290,000 | AID 1822, 2009;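 active = inhibition above the campaign mean inhibition over all tested compounds plus 3 SD, cut at about 28% in these data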
Kir21 inh: inhibitors of mouse Kir2.1 inward-rectifier potassium channel; HEK293-Kir2.1, FluxOR thallium flux fluorescence; active compounds read low; hit rate 0.85% among 310,000; B-score at 10 µM; AID 1672, 2009;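 active = fluorescence ratio B-score at or below minus 3 SD of library scores, with starting-brightness B-score within 2 SD, cut at about -4.2 in these data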;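 also: channel flux triggered by added potassium and thallium sulfate stimulus; B-score of peak minus minimum fluorescence over baseline after thallium stimulus; more negative B-score means stronger Kir2.1 block with less thallium influx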
DNA FID counter: compounds displacing fluorescent DNA intercalator, primary screen, artefact control for HCV NS3 helicase inhibitor project, biochemical, FID fluorescence | inhibition, % at 7.9 µM | AID 1845, 2009 | hit rate 0.17% among 290,000 | DNA fluorescent intercalator displacement; in the data active = inhibition above about 37%;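 also: higher means more ethidium bromide displaced from hairpin DNA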
PfM18AAP inh-2: PfM18AAP inhibitors, malaria aminopeptidase, confirmation, biochemical, QFRET, recombinant enzyme, triplicate | shares compounds with PfM18AAP inh-1 | H-Glu-NHMec fluorogenic cleavage | hit rate 28% among 2,400 | inhibition, % at 7.35 µM;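 active = mean inhibition over replicate wells above the hit cutoff set for the earlier primary screen, cut at about 29% in these data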
CTSL1 confirm: cathepsin L1 inhibitors, retest, confirmation, counter-screen for PFM18AAP inhibitor project, biochemical, QFRET, triplicate; AID 2178, 2009; inhibition, % at 5.96 µM; shares compounds with PfM18AAP inh-1; purified cathepsin L1, Z-Leu-Arg-MCA fluorescence; 2,400 tested, under 10 active;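 active = average inhibition across replicates above the hit cutoff set in the earlier primary screen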
Target sequence (P07711 whole entry, looked up): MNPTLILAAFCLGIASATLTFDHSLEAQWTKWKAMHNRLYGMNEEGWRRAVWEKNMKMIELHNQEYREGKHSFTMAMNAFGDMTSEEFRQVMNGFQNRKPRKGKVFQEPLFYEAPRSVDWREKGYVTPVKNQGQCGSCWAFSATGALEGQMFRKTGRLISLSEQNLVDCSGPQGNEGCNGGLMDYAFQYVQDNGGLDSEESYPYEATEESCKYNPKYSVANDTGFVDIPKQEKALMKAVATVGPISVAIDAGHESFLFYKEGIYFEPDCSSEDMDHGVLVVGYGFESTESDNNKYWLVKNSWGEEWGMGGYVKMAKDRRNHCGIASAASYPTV
Hits are given with their value; 0 = inactive; - = not tested or not shown.

SMILES	Rce1 inh	PfM18AAP inh-1	Kir21 inh	DNA FID counter	PfM18AAP inh-2	CTSL1 confirm
COc1ccc(OC)c(NC(=O)NNC(=O)c2cc3occc3[nH]2)c1	0	56	0	0	35	0
O=[N+]([O-])c1cc([N+](=O)[O-])c2nonc2c1Nc1ccccc1O	0	38	0	0	0	0
CCCCn1c(N)c(N(CCOC)C(=O)c2cccc(S(=O)(=O)N(C)c3ccc(C)cc3)c2)c(=O)[nH]c1=O	0	-	0	-	-	-
N#CCC(=O)N/N=C/c1ccc(Cl)cc1	0	0	0	0	-	-
CCC1CCC(N2CCN(c3ccc([N+](=O)[O-])cc3)CC2)CC1 (configuration not stated)	0	0	0	0	-	-
Cc1nc2ccccn2c1-c1ccnc(=S)[nH]1	0	37.0	0	0	0	0
COc1ccc(-n2ncc3c2CC(C)(C)CC3NC(=O)c2ccnn2C)cc1 (configuration not stated)	0	0	0	0	-	-
COc1ccc(/C=C(\C#N)C(=O)C(C)(C)n2cncn2)cc1	0	59	0	0	0	0
O=[N+]([O-])c1cccnc1N/N=C/c1ccccc1O	0	0	0	0	-	-
CCN1C(=O)/C(=C/C=C2/Sc3ccccc3N2CCO)SC1=S	0	0	0	0	-	-
O=C(Nn1cnnc1)c1ccccc1Cl	0	55	0	0	40	0
COC(=O)c1nc(Cl)c(Cl)c(N)c1Cl	0	0	0	0	-	-
